Only some compounds are listed: those with a hit (about 0.81% of all), similar ones and a draw of the others.
SRC2 inh – inhibits human steroid receptor coactivator 2 | Q15596 | HEK293 GAL4-SRC2 luciferase reporter, luminescence | inhibition, % at 9 µM | 370,000 compounds, 0.17% hits;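 active means inhibition above the mean inhibition of all tested compounds plus 3 SD, set per campaign, cut at about 52% in these data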
NCOA3 inh – inhibits human SRC3 coactivator. HEK293 GAL4-SRC3 luciferase reporter, luminescence. inhibition, % at 3.6 µM. 360,000 compounds, 0.17% hits;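 active means inhibition above a per-campaign cutoff, the mean of all compounds plus 3 SD, cut at about 60% in these data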;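 further: higher means less SRC3-driven luciferase light from the GAL4 reporter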
COUP-TFII inh – inhibitors of human COUP-TFII (NR2F2) | inhibition, % at 8.6 µM | HEK293T NGFI-A luciferase reporter, luminescence | 370,000 compounds, 0.7% hits;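 active means inhibition above a per-plate cutoff, mean inhibition of test wells between control levels plus 3 SD, cut at about 38% in these data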;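 further: cells cotransfected with COUP-TFII expression vector driving the NGFI-A reporter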
LRH-1 inv ag – inverse agonists of human LRH-1 (NR5A2); O00482; HEK293T StAR-luciferase reporter, LRH-1 transfected, 24 h; inhibition, % at 3.6 µM; 360,000 compounds, 0.13% hits; AID 602396;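 active means inhibition above the mean inhibition of all tested compounds plus 3 SD, cut at about 73% in these data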
Target sequence (O00482 whole entry, looked up): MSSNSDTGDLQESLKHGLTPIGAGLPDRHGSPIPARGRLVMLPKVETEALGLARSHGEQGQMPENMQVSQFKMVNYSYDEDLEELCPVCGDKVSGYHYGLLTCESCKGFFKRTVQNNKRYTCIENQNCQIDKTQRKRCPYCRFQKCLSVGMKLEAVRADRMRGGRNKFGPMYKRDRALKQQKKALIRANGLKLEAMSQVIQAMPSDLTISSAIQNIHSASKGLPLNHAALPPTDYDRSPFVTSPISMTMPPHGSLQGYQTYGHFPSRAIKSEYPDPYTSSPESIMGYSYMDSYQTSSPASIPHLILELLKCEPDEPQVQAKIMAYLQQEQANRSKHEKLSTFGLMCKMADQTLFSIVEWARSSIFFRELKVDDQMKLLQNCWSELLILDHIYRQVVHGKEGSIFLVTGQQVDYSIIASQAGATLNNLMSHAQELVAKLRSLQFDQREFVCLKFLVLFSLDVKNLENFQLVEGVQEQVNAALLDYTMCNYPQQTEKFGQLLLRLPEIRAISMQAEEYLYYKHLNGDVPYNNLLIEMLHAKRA
SRC1 inh – inhibitors of human steroid receptor coactivator 1 (SRC1); 360,000 compounds, 0.12% hits; inhibition, % at 3.6 µM; Q15788; HEK293 GAL4-SRC1 luciferase reporter, luminescence;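 active means inhibition above the campaign mean plus 3 SD, with each screening campaign given its own cutoff, cut at about 60% in these data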
Of the large screens only hits and unclear results are named; the others gave an inactive call.

Cc1cc(C)c2c3c(oc2n1)C(=O)N(c1cccc(Cl)c1)CC(=O)N3	none
COc1cccc2c1C(CO)N1C(C#N)C3CC(C(=O)O)C(C1C2)N3C (centres undefined)	SRC2 inh 55, NCOA3 inh 86, LRH-1 inv ag 102, SRC1 inh 87
O=C(C=P(c1ccccc1)(c1ccccc1)c1ccccc1)c1ccccc1-c1ccccc1C(=O)C=P(c1ccccc1)(c1ccccc1)c1ccccc1	NCOA3 inh 62, COUP-TFII inh 80, LRH-1 inv ag 94
CCCCn1c(CCl)nc2cc(S(=O)(=O)N3CCOCC3)ccc21	SRC2 inh 63.1
NC(=S)N/N=C/c1ccccc1	none
CCCCCCCNc1cccc(C)c1	none
Cc1cc(/C=C\c2ccc3cc(N(C)C)ccc3[n+]2C)c(C)n1-c1ccccc1	NCOA3 inh 77, LRH-1 inv ag 77 (no result: SRC2 inh, COUP-TFII inh)
CCCn1c2ccccc2c2cn[nH]c(=O)c21	none
COc1ccc(C(=O)Nc2cccc(S(=O)(=O)N(C)C)c2)cc1S(=O)(=O)N1CCOCC1	none
Cc1ccc(-c2cc(-c3ccc(F)cc3)n[nH]2)c(O)c1	none
CC(=O)Nc1ccc(S(=O)(=O)NNC(=O)c2cccc(Br)c2)cc1	none
CN1C=C/C(=C\c2cc[n+](C)c3ccccc23)c2ccccc21	COUP-TFII inh 46, LRH-1 inv ag 81
O=c1c2ccccc2nc(N/N=C/c2c(O)ccc3ccccc23)n1O	NCOA3 inh 74.3, LRH-1 inv ag 84.4, SRC1 inh 66.6
O=[N+]([O-])c1cc([N+](=O)[O-])c(Oc2ccc(F)cc2)cc1NN1CCCCC1	none
C=CCn1c(C)cc(C(=O)CN2C(=O)c3ccccc3S2(=O)=O)c1C	NCOA3 inh 88.0, LRH-1 inv ag 88.2, SRC1 inh 87.4 (no result: SRC2 inh, COUP-TFII inh)
COC(=O)c1cc2c(n1S(=O)(=O)c1ccc(C)cc1)C(=O)C(=O)c1[nH]cc(C(=O)OCc3ccccc3)c1-2	NCOA3 inh 87.6, SRC1 inh 87.2 (no result: SRC2 inh, COUP-TFII inh)
CCCCC(=O)Nc1ccc(NC(=O)c2cnccn2)cn1	none
CCN(CC)CCOC(=O)C1(c2ccc([N+](=O)[O-])cc2)CCCC1	none
COC(=O)c1cc2c(c3c4cc(OC)ccc4n(S(=O)(=O)c4ccc(C)cc4)c13)C(=O)N(Cc1ccccc1)C2	none (no result: NCOA3 inh, LRH-1 inv ag, SRC1 inh)
Cc1[nH]c2ccccc2c(=O)c1C(=O)/C=C/c1ccccc1	SRC2 inh 65, NCOA3 inh 72, SRC1 inh 64
CN(C)S(=O)(=O)c1cc(C(=O)NCCCn2ccc3ccccc32)ccc1Cl	none
COc1ccc(CNC(=O)C2CCN(C(=O)c3ccc(F)cc3)CC2)cc1OC	none
Cc1cc(C)n2nc(SCc3ccccc3)nc2n1	none
CN(C)CCOc1ccc2c(c1)C(=O)C(=Cc1ncc([N+](=O)[O-])n1C)C2	LRH-1 inv ag 82
Cc1ccc(S(=O)(=O)c2nc(-c3ccccc3Cl)oc2N2CCN(C)CC2)cc1	none
O=C1CCCCCN1C(=O)c1ccccc1	none
C=C1C(=O)[C@@]23[C@H](O)C[C@@H]4C(C)(C)CC[C@H](O)[C@@]4(C)[C@@H]2CC[C@@H]1[C@H]3O	SRC2 inh 60
COc1cccc(C(NC(C)=O)c2ccc3cccnc3c2O)c1 (centres undefined)	LRH-1 inv ag 76.4
O=C(N/N=C/c1ccccc1O)C1CC(=O)N(c2ccc(Cl)cc2)C1 (centres undefined)	none
Oc1ccc(N=Nc2ccc3c(c2)OCCO3)c2ncccc12	SRC2 inh 56.8
c1nc(N2CCOCC2)c2c3c(sc2n1)CCCC3	none
CCn1c(Oc2ccccc2F)nc2c1c(=O)n(C)c(=O)n2C	SRC2 inh 59.3, SRC1 inh 68.4
CCC1CCCCN1C(=O)c1c(-c2ccccc2)noc1C (centres undefined)	none
Cc1cccc(N=Nc2ccc(O)c3ncccc23)c1	none
CCCC1=Nc2cc(C(=O)NCCCN3CCOCC3)ccc2Sc2ccccc21	none
Cn1c(=O)c2c(-c3ccccc3)n(C3CCCCC3)cc2n(C)c1=O	none
Cn1c2c(c(=O)n(C)c1=O)C(C(F)(F)F)(C(F)(F)F)N=C(c1ccc(Cl)cc1)N2	NCOA3 inh 77, LRH-1 inv ag 98, SRC1 inh 75 (no result: SRC2 inh, COUP-TFII inh)
Cc1ccc(NC(=O)c2cc(CC(C)C)nc3ccccc23)cc1	none
Cc1ccc(S(=O)(=O)/N=C2\C=C(Nc3ccc(O)cc3)C(=O)c3ccccc32)cc1	NCOA3 inh 92, LRH-1 inv ag 95, SRC1 inh 90 (no result: SRC2 inh, COUP-TFII inh)
NC(=S)NN=Cc1nccc2c(C(F)(F)F)cccc12	NCOA3 inh 91.1, LRH-1 inv ag 92.9, SRC1 inh 87.2
CCOC(=O)c1cc2sccc2n1CC(=O)N1CCc2ccccc21	NCOA3 inh 66.7
CS(=O)(=O)N(CCc1ccccc1)CC(=O)N1CCN(Cc2ccc3c(c2)OCO3)CC1	none
N=c1c2c(-c3ccccc3)c(-c3ccccc3)n(Cc3ccccc3)c2ncn1CCCn1ccnc1	NCOA3 inh 66.9
COc1ccc(O)c(/C=N/NC(=O)c2ccc(CSc3nc(C)cc(C)n3)cc2)c1	none
CSc1nnc(NC(=O)c2nc(S(=O)(=O)Cc3cccc(C)c3)ncc2Cl)s1	SRC2 inh 56.4
O=S(=O)(c1ccc(N=C2NN=C(c3cc(F)ccc3F)CS2)cc1)N1CCOCC1	COUP-TFII inh 40.5
COC(=O)c1ccccc1NC1=C/C(=N\S(=O)(=O)c2cccs2)c2ccccc2C1=O	none
COc1ccc(-c2ccc3oc(-c4ccc(OC)cc4)c(-c4ccc(OC)cc4)c3c2)cc1	none
COc1ccc(NC(=O)C2(C)Cc3c(-c4cccc(C(F)(F)F)c4)ccnc3O2)cn1 (centres undefined)	SRC2 inh 71.3
O=S(=O)(Nc1cc(Sc2cccc3cccnc23)c(O)c2ccccc12)c1ccccc1	SRC2 inh 95 (no result: NCOA3 inh, LRH-1 inv ag, SRC1 inh)
COc1ccc(C2(C(=O)NC3CCCCC3)CCOCC2)cc1OC	none
CC(C)n1cnc2c(NCc3ccccc3)cc(N[C@H](C)CO)cc21	NCOA3 inh 92.0, LRH-1 inv ag 89.5, SRC1 inh 89.0 (no result: SRC2 inh, COUP-TFII inh)
CCC(=O)NNc1ncnc2ccccc12	none
O=C(Nc1ccc([N+](=O)[O-])cc1)Nc1ccc(OC(F)F)c(Cl)c1	NCOA3 inh 75.1
Cc1ccc(NC2=C/C(=N/S(=O)(=O)c3cccs3)c3ccccc3C2=O)cc1	NCOA3 inh 73
O=C(Nc1ccc(N2CCCCC2)cc1)c1ccccn1	NCOA3 inh 70.9, SRC1 inh 63.8 (no result: SRC2 inh, COUP-TFII inh)
CCN(CC(=O)NCc1cccs1)C(=O)COc1ccccc1C#N	none
Cc1nnsc1C(=O)N/N=C/c1ccc2ccccc2c1O	NCOA3 inh 84, SRC1 inh 81
O=C(NCc1ccccc1Cl)c1ccc2nnsc2c1	none
CC(=O)NC1(c2ccc(F)cc2)CCN(C(=O)Nc2ccc(F)cc2F)CC1	none
Cc1cn(CC(=O)NCc2ccccn2)c(=O)[nH]c1=O	none
S=C(NCc1ccncc1)Nc1ccc(Br)cc1	none
Cc1ccc(N/C(N)=N/c2nc(C)cc(N3CCCCC3)n2)c(C)c1	COUP-TFII inh 47
C=CC[n+]1c(-c2ccc(C)cc2)csc1Nc1c(C)n(C)n(-c2ccccc2)c1=O	none
CCOc1ccccc1NC(=O)NC1(C(=O)NCc2cccnc2)CCCCC1	none
Cc1ccc(-c2cc(C(=O)NN=Cc3cccc(Oc4ccccc4)c3)[nH]n2)cc1C	none (no result: NCOA3 inh, LRH-1 inv ag, SRC1 inh)

Source: PubChem (The Scripps Research Institute Molecular Screening Center)
